Assay results from PubChem BioAssay AID1851 (National Center for Advancing Translational Sciences (NCATS), 2009).
Among all 16,000 compounds or so, about 5,700 (36%) were called active. Inconclusive results (about 24%) are left out. The call rests on the fitted dose curve; in most records, active means well fitted curve in the direction sought with a large enough effect; inconclusive means small, poorly fitted or top-dose-only effect, or effect the other way; inactive means no such curve, though single readings can be large or run the other way. The list shows a part of the results.

target: Cytochrome P450 1A2 (Homo sapiens) (UniProt P05177); experiment: Cytochrome panel assay with activity outcomes; details: recombinant CYP, pro-luciferin dealkylation, luminescence, p450-cyp1a2; series mostly up to 57.1 µM
Sequence (P05177 whole entry, looked up): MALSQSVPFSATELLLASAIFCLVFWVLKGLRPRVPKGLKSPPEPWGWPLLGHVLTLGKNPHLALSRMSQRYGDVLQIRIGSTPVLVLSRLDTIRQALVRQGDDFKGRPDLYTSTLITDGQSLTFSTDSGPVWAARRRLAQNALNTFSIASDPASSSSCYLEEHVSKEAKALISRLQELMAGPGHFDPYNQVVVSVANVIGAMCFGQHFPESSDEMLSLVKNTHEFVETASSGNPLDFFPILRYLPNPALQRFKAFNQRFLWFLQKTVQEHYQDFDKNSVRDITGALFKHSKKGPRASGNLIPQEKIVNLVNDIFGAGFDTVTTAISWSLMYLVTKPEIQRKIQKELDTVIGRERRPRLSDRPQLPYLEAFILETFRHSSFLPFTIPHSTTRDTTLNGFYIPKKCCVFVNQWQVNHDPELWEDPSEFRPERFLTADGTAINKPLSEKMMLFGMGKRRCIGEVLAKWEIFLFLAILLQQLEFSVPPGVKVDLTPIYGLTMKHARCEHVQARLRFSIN
On the % scale 0 is the no-effect control and ±100 the full control effect.

AC50, inactive:
Cc1cc(C)c(S(=O)(=O)N2CCN(c3ccc([N+](=O)[O-])c(NCC4CCCO4)c3)CC2)c(C)c1 (configuration not stated), CC1CN(C(=O)COc2ncnc3ccccc23)CC(C)O1 (configuration not stated), COc1cc(CC(=O)O)c(C(C)=O)cc1OC, Cc1noc(C)c1COc1ccc(C(=O)NCC2CCCO2)cc1 (configuration not stated), O=C(O)C1CCN(c2ncccn2)CC1, COc1ccc(NC(=O)c2cc(-c3cccnc3)nc3ccc(C)cc23)cc1OC, CCNC(=O)CC1C(=O)N(c2ccc(F)cc2)C(=O)N1CCc1ccc(OC)cc1 (configuration not stated), CS(=O)(=O)N1CCC2(CC1)CN(C(=O)Nc1cccc(C#N)c1)C2, CN(C(=S)Nc1ccccc1F)C1(c2ccccc2Cl)CCCCC1=O (configuration not stated), COC(=O)[C@@]1(Cc2ccccc2)[C@H]2c3cc(C(=O)N4CCCC4)n(Cc4cc(F)cc5c4OCOC5)c3C[C@H]2CN1C(=O)c1ccccc1, O=C1C2CCC(C(O)C2)N1Cc1ccccc1 (configuration not stated), CC(C)NC(=O)N1CCC2(CC1)CCN(C(=O)c1ccco1)CC2, CCOc1ccc(N2C(=O)/C(=C/c3cc(OC)c(OC)c(OC)c3)N(CC(=O)OC)C2=S)cc1, O=C(O)c1cc2ccccc2c(Cc2cc3ccccc3c(C(=O)O)c2O)c1O (tested in a mixture with another compound), Cc1ccccc1CNc1ncnc2c1ncn2[C@@H]1O[C@@H](CO)[C@H](O)[C@@H]1O, Cc1ccc(C(=O)NNC(=S)NC(=O)c2ccc(Cl)cc2)cc1, CCOC(=O)CC1C(=O)NCCN1S(=O)(=O)c1ccccc1Cl (configuration not stated), COC(=O)C1=C(C)NC2=C(C(=O)CCC2)C1c1cn(Cc2ccc(Cl)cc2Cl)nc1-c1ccccc1 (configuration not stated), CN1CCN(c2ncc3nc(-c4cccc(C#N)c4)c(=O)n(CCC#N)c3n2)CC1, FC(F)(F)c1nc(N2CCCC2)ncc1-c1nnnn1-c1ccccc1, CCCN1CNC(=S)N(c2cccc(C)c2C)C1, COc1ccccc1CN1CC2(CCN(C(=O)c3cnccn3)CC2)C1, COc1ccc(C(=O)N2CCC3(CCN(Cc4ccncc4)CC3)CC2)cc1, CC1Cc2ccccc2N1C(=O)CN1C(=O)COc2ccccc21 (configuration not stated)

AC50, active:
CCCC(=O)NCCc1c2n(c3ccc(OC)cc13)Cc1ccccc1-2 2.51 µM, COc1ccc(Oc2ncc3ncc(=O)n(Cc4cccs4)c3n2)cc1 10 µM, CCOC(=O)Cc1csc(NC(=O)c2ccc(Cl)nc2)n1 10 µM, COCCn1c(=O)c(-c2ccc(OC)cc2)nc2cnc(N3CCNCC3)nc21 6.31 µM, O=c1onc(-c2cccs2)n1Cc1ccccc1 2.24 µM, COc1cc(OC)c2nc(C)c3c(c2c1)N(c1ccc(O)cc1)CC3 2.24 µM, O=C(NC(=S)Nc1ccc(Br)cn1)c1cncc(Br)c1 0.282 µM, Cc1cnc(CNc2ccnc(-c3c(C)noc3C)n2)cn1 12.6 µM, C=CCNC(=S)Nc1ccc2nc(C)c(C)nc2c1 4.47 µM, O=[N+]([O-])c1cccc(/C=N/Nc2cc(Cl)nc(-c3ccccc3)n2)c1 1.26 µM, CC(C)NCCCOc1ccc(Cl)cc1Br 0.631 µM, c1ccc(CSc2nnc3c4ccccc4c4ccccc4c3n2)cc1 0.2 µM, Cc1cc(NC(=O)Nc2ccc(N(C)C)cc2)c2cc(F)cc(F)c2n1 0.126 µM, CC(C)CO[C@H](c1ccc2c(c1)OCO2)[C@H](C)Br 0.631 µM, O=c1oc2cc(Oc3c([N+](=O)[O-])cc(C(F)(F)F)cc3[N+](=O)[O-])ccc2c2c1CCCC2 3.16 µM, O=C(N/N=C/c1cccc(OCc2ccccc2)c1)c1cccs1 2.24 µM, Cc1ccc(C)c(/C(O)=C2\C(=O)C(=O)N(Cc3cccnc3)C2c2cccnc2)c1 (configuration not stated) 25.1 µM, COc1ccccc1-c1cncnc1NCc1cccc(C)c1 5.01 µM, CCn1c(N)nc2ccccc21 25.1 µM, CSc1nc2ccccc2cc1/C=C(\C#N)c1ccccc1 2.82 µM, O=C(NCCc1ccc(Cl)cc1)c1ncn[nH]1 20 µM, N#Cc1c(NC(=O)CCN2C(=O)c3ccccc3C2=O)oc(-c2ccccc2)c1-c1ccccc1 2.24 µM, O=C(COc1ccc(Br)cc1)N1CCC(c2ccccc2)C1 (configuration not stated) 3.16 µM, O=C(N/N=C/c1ccc(O)cc1)c1ccc(COc2cc(Cl)ccc2Cl)o1 4.47 µM, COc1cc2nc(SCc3ccc(Cl)cc3Cl)n(Cc3cccs3)c(=N)c2cc1OC 5.01 µM, COc1cc(-c2nnc(SCC3(c4ccccc4)OCCO3)o2)cc(OC)c1OC 12.6 µM, CCOC(=O)c1sc(NC(C)=O)nc1-c1ccccc1 2.82 µM, Fc1ccc(Nc2ccnc(-c3ccccc3C(F)(F)F)n2)cc1 2 µM, COc1ccc(-n2c(=O)c(-c3cn(C)c4ccccc34)nc3cnc(N4CCNCC4)nc32)cc1 15.8 µM

activity, negative = inhibition, inactive:
CC(=O)OC[C@@H]1O[C@@H](O/N=C2/C[C@@H](O)[C@@H](O)[C@@H]3[C@@H]4C(=O)N(C5CCCCC5)C(=O)[C@H]4CC[C@H]23)[C@H](OC(C)=O)[C@H](OC(C)=O)[C@@H]1OC(C)=O -1.1% [at 11.4 µM], C/C(=N/Nc1nc(C)cc(=O)[nH]1)C(=O)O -8.18% [at 11.4 µM], O=C(O)C1CC2(C1)CC(C(=O)O)C2 (configuration not stated) -6.34% [at 2.29 µM], CC(=NC1CCCCC1)c1ccccc1O -14.9% [at 11.4 µM]
